# Screening results (PubChem)
# MRP1 act = H69AR viability gain despite doxorubicin, primary screen, MRP-1 activator project, H69AR cells, CellTiter-Glo; viability increase, % at 10 µM; viability rescue; AID 799, 2007; 140,000 tested, 0.61% active;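 active means viability gain under doxorubicin at or above a set limit, the compound median plus 3 SD, cut at about 4.7% in these data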;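 further: MRP-1 overexpressing cells given doxorubicin 25 µM after compound pretreatment; 18-22 h compound pretreatment then 72 h with doxorubicin before readout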
# MRP resist rev = reversal of MRP1-mediated doxorubicin resistance, primary screen, H69AR cells, doxorubicin co-treatment; H69AR cells + 2 uM doxorubicin, CellTiter-Glo, 72 h; AID 602, 2007; differential viability (reversal), % at 10 µM; 85,000 tested, 0.04% active;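 active means viability drop by adding the cancer drug above about 55%, with treated viability meeting a 40% cutoff, limit read from the data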;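 further: larger differential means the compound sensitizes cells more to doxorubicin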
# DAT uptake mod = changed hDAT dopamine uptake under cocaine IC80, either direction, primary screen, cocaine antagonist project, cell-based, LLC-PK1 hDAT, [14C]-dopamine uptake, MLSMR | Sodium-dependent dopamine transporter (Homo sapiens), Q01959 | LLC-PK1 hDAT cells, [14C]-dopamine uptake with cocaine IC80; actives deviate in either direction | B-score at 10 µM | 110,000 tested, 1.3% active;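 active means Z score or B-score, a plate-position-corrected score, falls beyond the plate's 99.7% confidence bounds, in either direction; inactive means both scores lie inside the 99.7% bounds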
# Target sequence (Q01959 whole entry, looked up): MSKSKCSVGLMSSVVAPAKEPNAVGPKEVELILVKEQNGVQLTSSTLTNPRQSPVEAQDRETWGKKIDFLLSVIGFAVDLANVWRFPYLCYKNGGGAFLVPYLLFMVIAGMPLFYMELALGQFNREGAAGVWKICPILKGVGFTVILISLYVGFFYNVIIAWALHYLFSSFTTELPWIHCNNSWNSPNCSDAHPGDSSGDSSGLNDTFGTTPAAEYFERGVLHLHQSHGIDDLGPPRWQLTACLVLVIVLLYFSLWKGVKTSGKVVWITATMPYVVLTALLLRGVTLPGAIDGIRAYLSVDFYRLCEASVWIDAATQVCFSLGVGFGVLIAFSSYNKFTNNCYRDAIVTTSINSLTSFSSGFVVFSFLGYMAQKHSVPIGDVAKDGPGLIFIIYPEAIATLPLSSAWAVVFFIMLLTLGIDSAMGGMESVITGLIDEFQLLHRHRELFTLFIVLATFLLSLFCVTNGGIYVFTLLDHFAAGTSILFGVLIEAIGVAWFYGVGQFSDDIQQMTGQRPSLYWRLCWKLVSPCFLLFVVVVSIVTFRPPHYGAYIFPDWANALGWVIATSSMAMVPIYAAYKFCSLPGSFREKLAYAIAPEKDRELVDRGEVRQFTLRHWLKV
# Numbers stand for hits; – = inactive; · = not tested or not shown. An excerpt weighted towards active compounds, which were near 1.5% of everything screened.
SMILES,MRP1 act,MRP resist rev,DAT uptake mod
Cc1ccc(C(=O)C2=C(O)C(=O)N(Cc3ccccc3)C2c2cccnc2)o1 (centres undefined),–,–,–
Cc1cc(N2CCN(c3cccc(C)c3C)CC2)nc(-c2ccccc2)n1,5.1,–,–
Cc1nc2cc(C(=O)OCC(=O)Nc3ccc(C#N)cc3)ccc2n1-c1ccccc1,–,·,·
Cc1ccc(N=Cc2c(O)n(-c3nccs3)c(=O)c3ccccc23)cc1,–,·,·
COC(=O)c1ccc(Sc2ccccn2)c([N+](=O)[O-])c1,–,·,·
CCCCN1C2=C(C(=O)CCC2)C(c2ccc(Cl)c(Cl)c2)C2=C1c1ccccc1C2=O (centres undefined),–,·,–
CCC(CO)NC1=C([N+](=O)[O-])C(=O)CC(C)(C)C1 (centres undefined),–,·,·
Nc1ccnc(Oc2ccc(F)cc2)c1,–,·,·
Cc1ccccc1OCC(=O)Nc1ccc(N2CCN(S(C)(=O)=O)CC2)cc1,–,–,-8.1
COc1ccc(-c2cc(C(=O)Nc3sc4c(c3C#N)CCCC4)c3ccccc3n2)cc1,6.0,·,·
O=C(CSc1nccc(=O)[nH]1)Nc1ccc(F)c([N+](=O)[O-])c1,–,·,·
O=C(CCN1C(=O)/C(=C\c2ccccc2)SC1=S)NNC(=O)c1cccnc1,8.8,·,·
Cc1cc(C)cc(NC(=O)CSc2nnc(-c3ccccc3Br)o2)c1,–,–,–
O=C(CCCn1c(=O)[nH]c2cc(Cl)ccc2c1=O)NC1CCCCCC1,–,–,–
CCOC(=O)c1ccc(OC(=O)CCCCCN=C(N)N)cc1,·,·,–
CCn1c(=S)sc2c(=O)[nH]c(C)nc21,–,–,-9
NC(=O)C1=C[C@@H](C2CCCCC2)C[C@@H](OCc2ccc(CO)cc2)O1,·,·,–
CCn1c(=S)sc2c(=O)n(-c3ccccc3)c(SC)nc21,–,–,–
CCOc1ccc(NC(=O)Cn2cc(C(=O)c3ccco3)c3ccccc32)cc1,–,–,–
COc1ccc(-c2nc(C#N)c(N3CCc4ccccc4C3)o2)cc1OC,–,–,–
CCOc1cccc2sc(Nc3nc4ccc(NC(C)=O)cc4s3)nc12,–,·,·
CC1(C)Cc2c(sc3nnn(Cc4ccccc4)c(=O)c23)CO1,–,·,·
CCOC(=O)c1ccc(NC(=O)c2cc(OC)c(OC)c(OC)c2Br)cc1,–,·,·
CCOc1ccccc1Nc1nc(N)nc(CSc2nccc(C)n2)n1,–,–,–
Cc1cccc(OCC(=O)Nc2ccc(N3CCN(S(C)(=O)=O)CC3)cc2)c1C,–,–,–
SMILES,MRP1 act,MRP resist rev,DAT uptake mod
Cc1ccc(-n2c(SCC3CNC(=O)O3)nnc2-c2ccccc2)cc1C (centres undefined),–,·,·
CCOCCN1CCN(c2c(C)c(C)nc3cc(-c4cc(OC)cc(OC)c4)nn23)CC1,–,–,2.5
COC(=O)/C(=C/Nc1ccc(O)cc1)[N+](=O)[O-],5.2,–,–
CCc1c(C)nc2cc(-c3cc(OC)cc(OC)c3)nn2c1N1CCN(CCN2CCOCC2)CC1,–,–,–
Cc1occc1C(=O)NNC(=O)Nc1ccc(Cl)c(Cl)c1,4.9,·,·
Cc1cccc(C)c1N=Cc1c(O)n(-c2nccs2)c(=O)c2ccccc12,6.2,·,·
O=C(CC(=O)N/N=C\c1c(Cl)cccc1Cl)NCc1ccccc1,–,·,–
O=C(NCc1ccccc1C(F)(F)F)C1CC(c2cccc(F)c2)=NO1 (centres undefined),·,·,–
C=CCN(C(=O)COc1ccccc1)c1nnc(-c2ccncc2)s1,–,–,–
Cc1cccc(-n2c(N)cc(=O)nc2SCC(=O)Nc2nnc(CC(C)C)s2)c1,–,–,·
CN1C(=O)NC(NC(=O)c2cccs2)(C(F)(F)F)C1=O (centres undefined),–,–,–
Cc1cc([N+](=O)[O-])c(NCCCCCCO)c([N+](=O)[O-])c1,·,·,–
N#Cc1ccccc1/C=N/Nc1nc(-c2ccccc2)c2cc(Cl)ccc2n1,–,·,–
COc1ccc([C@@H]2C=C(C(=O)O)O[C@H](OCCCCO)C2)cc1,·,·,–
CCCCCCOC(=O)c1ccc(NC(=O)c2cc(OC)c(OC)c(OC)c2Br)cc1,4.9,·,–
Cc1onc(-c2c(F)cccc2Cl)c1C(=O)Nc1sc2c(c1C(N)=O)CCC2,–,–,–
CCOC(=O)c1ccc(/C=C2/C=C(c3ccccc3)N(c3ccc(Cl)c(C(=O)O)c3)C2=O)cc1,–,·,·
Cc1cc(NC(=O)CSc2nnc(-c3ccoc3C)o2)no1,–,–,2.6
N#Cc1ccc(/C=N/NC(=O)CCc2ccc(S(=O)(=O)N3CCOCC3)cc2)cc1,–,·,·
COc1ccc(OC)c(-c2cc(C(=O)N3CCc4ccccc4C3)no2)c1,–,·,2.9
CCCc1nc(C(C)(C)O)c(C(=O)O)n1Cc1ccc(-c2ccccc2-c2nn[nH]n2)cc1,·,·,–
Cc1cc(C(=O)COC(=O)c2ccccc2O)c(C)n1Cc1cccs1,–,·,–
COc1ccc(N2C(S)=C(C#N)C(=O)NC2c2ccco2)cc1 (centres undefined),16,·,·
Cc1cc(NC(=O)c2ccccc2-c2ccccc2)ccc1Br,–,·,·
CCC1(C)Cc2c(sc3nnn(CC(=O)Nc4ccccc4)c(=O)c23)CO1 (centres undefined),5.0,·,–
SMILES,MRP1 act,MRP resist rev,DAT uptake mod
COc1cccc(OC)c1C(=O)Nc1ccc(NC(=O)c2ccco2)cc1,–,–,–
CCOc1ccc(OCc2nnc(SCC(=O)NC3CCS(=O)(=O)C3)n2-c2ccc(Cl)cc2)cc1 (centres undefined),–,·,·
Cc1csc(NC(=O)c2nc3nc(C)cc(C)n3n2)n1,–,–,–
C=CCn1c(SCC(=O)Nc2ncc(Cc3cc(Cl)ccc3Cl)s2)nnc1-c1ccncc1,–,·,–
COC(=O)c1ccccc1NC(=O)c1cc2ncc(Br)cn2n1,–,–,-2.3
Cc1cc(C)nc(SCc2nnc(SCC(=O)N3CCCc4ccccc43)o2)n1,–,–,3.26
CCOc1ccc(NC(=O)CN2CCN(CC(=O)c3ccc(OCC)cc3)CC2)cc1,–,–,2
Nc1c2c(nc3ccn(-c4ccccc4)c(=O)c13)CCCCC2,4.9,–,–
Cc1ccc(S(=O)(=O)Cc2ccc(C(=O)N3CCc4ccccc4C3)o2)cc1,–,–,–
CCN(CC)C(=O)c1[nH]cnc1C(=O)N[C@@H](Cc1ccccc1)C(=O)OCc1ccccc1,·,·,–
CCN(CC)S(=O)(=O)c1cc(NC(=O)C(=O)c2c(-c3ccccc3)cc3ccccn23)ccc1C,6.9,–,–
COCn1ccnc1C(O)(c1ccc(OC)cc1)c1ccc(OC)cc1,–,·,·
CCOC(=O)c1c2n(c3c(NCc4ccccc4)ncnc13)CCCC2,–,–,2.3
OCCN=C1CCCc2c1[nH]c1ccc(Br)cc21,5.2,·,–
COc1ccc(C2C(C#N)=C3NC(=O)c4c(sc5c4CCCCC5)N3C3=C2C(=O)CC(C)(C)C3)cc1 (centres undefined),–,·,2.3
Cc1cc(-c2ccccc2)n(-c2ccc(C(=O)N3CCN(c4ncccn4)CC3)cc2)n1,–,–,2.5
Nc1c2c(nc3ccn(Cc4ccccc4)c(=O)c13)CCC2,–,–,–
CNC[C@H](O)c1cccc(O)c1,–,–,–
CC(C)(C)c1ccc(OCC(O)CSc2ncn[nH]2)cc1 (centres undefined),6.8,–,–
O=C(N/N=C/c1ccccc1OCc1ccccc1)c1cccs1,–,·,·
